TLR4-MyD88 BLA: inhibitors of TLR4-MyD88 association in cells, primary screen, cell-based, HeLa CL3-4, BLA complementation, FRET ratio. Toll-like receptor 4 (Homo sapiens) + Myeloid differentiation primary response protein …. HeLa CL3-4 TLR4/MyD88 BLA complementation. inhibition, % at 8.4 µM. 200,000 tested, 0.18% active. AID 861, 2007; in the data active = inhibition above about 25%;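 note: 0% = vehicle and 100% = reference inhibitor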
NOD2 RIPK2 PPI: NOD2-RIPK2 binding disruptors in cells, primary screen, fluorescence, CHO cells, BLA complementation | CCF4 ratio | 360,000 tested, 0.38% active | AID 624267, 2012 | inhibition, % at 4.98 µM; in the data active = inhibition above about 21%;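 note: 0% = vehicle only and 100% = reference blocker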
PRMT1 inh: PRMT1 methyltransferase inhibitors, primary screen, biochemical, fluorescence polarization; inhibition, % at 2.79 µM; 370,000 tested, 1.3% active; Protein arginine N-methyltransferase 1 (Homo sapiens), Q99873; AID 652257, 2013; recombinant PRMT1, activity-based probe fluorescence polarization;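 active = inhibition above about 21% made by adding two undisclosed values, limit read from the data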
rCAG binder: binders of r(CAG) RNA repeats, primary screen, biochemical, fluorescence | r(CAG) RNA repeat, TO-PRO-1 dye displacement fluorescence | inhibition, % at 3 µM | 370,000 tested, 1.3% active | AID 651821, 2012;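 active = inhibition above the plate cutoff, the mean of all test compounds on that plate plus 3 SD, cut at about 35% in these data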;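 note: 0% = DMSO alone and 100% = 100 µM mitoxantrone as full dye displacement; higher means more dye released from RNA so lower well fluorescence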
TLR9-MyD88 block: inhibitors of TLR9-MyD88 association in cells, primary screen, cell-based, CHO, BLA complementation, fluorescence | CCF4 FRET ratio | AID 504734, 2011 | 340,000 tested, 0.21% active | Toll-like receptor 9 (Homo sapiens) + Myeloid differentiation primary response protein … | inhibition, % at 4.98 µM;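 active = inhibition above the mean over all tested compounds plus 3 SD, cut at about 21% in these data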;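 note: 0% = DMSO only wells and 100% = clavulanate BLA inhibitor control wells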
ABHD5-PLIN5 inh: ABHD5-PLIN5 interaction inhibitors, primary screen, cell lysate, split luciferase complementation, luminescence. Split G. princeps luciferase complementation, 4 h. Perilipin-5 (Homo sapiens) + 1-acylglycerol-3-phosphate O-acyltransferase ABHD5 (Homo …. inhibition, % at 4 µM. 360,000 tested, 0.78% active;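 active = inhibition above the mean inhibition across every tested compound plus 3 SD, cut at about 22% in these data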;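 note: 0% = DMSO only wells and the 100% control is not disclosed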
rCAG bind conf: small molecules binding CAG repeat RNA – biochemical, fluorescence, confirmation; shares compounds with rCAG binder; r(CAG) RNA repeat, TO-PRO-1 dye displacement fluorescence; inhibition, % at 3 µM; 4,300 tested, 70% active; AID 652065, 2013;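 active = inhibition above a per-plate cutoff, the mean inhibition of sample wells plus 3 SD, cut at about 35% in these data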;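 note: loss of TO-PRO-1 fluorescence as compound displaces dye from 1x1 AA loop RNA; 0% = DMSO only wells and 100% = 100 µM mitoxantrone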
DNA CAG counter: displacement of TO-PRO-1 from CAG DNA duplex, counter-screen for rCAG RNA repeat binder project, biochemical, fluorescence, TO-PRO-1 dye, d(CAG) DNA oligo | shares compounds with rCAG binder | d(CAG) DNA oligo TO-PRO-1 dye displacement | inhibition, % at 3 µM | 4,300 tested, 94% active | AID 652068, 2013;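 active = inhibition above its plate's cutoff, the mean test-well inhibition plus 3 SD, cut at about 4.8% in these data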;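 note: 0% = DNA dye mix with DMSO and 100% = 100 µM mitoxantrone; hits displace the dye from DNA and so lower well fluorescence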
Starred values were filed as active, the others as inactive; . = no result given. Most compounds without a hit are left out; they make up all but 3.3% or so of the library.

SMILES	TLR4-MyD88 BLA	NOD2 RIPK2 PPI	PRMT1 inh	rCAG binder	TLR9-MyD88 block	ABHD5-PLIN5 inh	rCAG bind conf	DNA CAG counter
CCCCNC(=O)CSc1nc2c(sc(=S)n2-c2cc(Cl)ccc2OC)c(=O)[nH]1	.	-7	2	44*	0	3	43*	12*
CCOC(=O)c1c(S(=O)(=O)NCC(C)c2ccccc2)c(C)n(C)c1C (centres undefined)	.	2	-6	-5	8	-6	.	.
O=C(CCN1C(=O)/C(=C\C=C\c2ccccc2)SC1=S)Nc1cccc(C(=O)O)c1	.	-2	2	86*	4	5	84*	54*
O=C(CN1C(=O)N/C(=C\c2ccccc2OCc2ccc(C(=O)O)cc2)C1=O)Nc1ccc(F)cc1	.	-4	5	59*	-1	9	43*	13*
O=S(c1ccccc1)c1ccccc1	.	-5	-1	-1	3	-1	.	.
CN1C(=O)/C(=C/c2ccc(C(=O)Nc3ccc(O)cc3C(=O)O)cc2)SC1=S	.	1	3	55*	1	3	94*	82*
Cc1cc(NS(=O)(=O)c2ccc(Nc3nc(-c4ccc(O)cc4)cs3)cc2)no1	-21	-8	2	52*	4	-5	33	9.7*
CC(CCN1CCC(C(O)(c2ccccc2)c2ccccc2)CC1)Oc1ccc(C#N)c(F)c1 (centres undefined)	.	.	0	4	.	.	.	.
O=C(CSc1nnc(SCc2cccc3ccccc23)s1)Nc1ccc(C(=O)O)cc1	0	3	0	67*	-3	-9	68*	30*
Cc1sc(-n2c(C)cc(/C=C3\SC(=S)NC3=O)c2C)c(C#N)c1C	-2	2	2	69*	2	-9	76*	35*
COc1cc([C@@H]2CC=C(C(=O)O)[C@H](c3ccc(C)cc3)N2S(=O)(=O)c2ccc(C)cc2)cc(OC)c1OC	.	-6	1	35*	-4	-7	42*	8.6*
COc1cc(/C=C2/SC(=S)N(Cc3ccccc3)C2=O)ccc1O	.	-4	5	55*	6	-7	35*	18*
COc1ccc(C(=O)NNC(=O)C(=O)/C=C(\O)c2ccc(C)cc2)cc1	.	7	-3	47*	-4	-3	25	11*
CCCCNC(=O)c1nc(-c2cnc(C)cn2)oc1-c1ccc(Cl)cc1	.	-5	-4	4	.	-2	.	.
Nc1cc2c3c(cccc3c1)C(=O)N(CCN1CCCC1)C2=O	.	-4	11	-10	4	5	.	.
CC[C@]12c3[nH]c4cc(-c5ccco5)ccc4c3CCN1C(=O)[C@@H](CC(=O)NCc1cccc(C(F)(F)F)c1)C[C@@H]2C(=O)N1CCN(C(=O)c2ccco2)CC1	.	3	14	15	-6	1	.	.
COc1cc(CNC(=O)c2cc(-c3cc(Cl)ccc3C)n[nH]2)cc(OC)c1	.	-3	1	3	.	-4	.	.
Cc1cc(C(=O)N/N=C/c2cc([N+](=O)[O-])ccc2O)c2ccccc2n1	-5	-1	4	6	3	-3	.	.

Screens: PubChem, The Scripps Research Institute Molecular Screening Center
